Laboratory results taken from PubChem BioAssay.
Unmarked numbers belong to inactive results.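 The calls were made as follows, unless noted: active = inhibition over a set limit, the all-compound mean plus 3 SD, in both replicate runs; inconclusive = over that limit in just one replicate run; inactive = at or under that limit in both runs.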

Experiment: inhibitors of the yeast RAM network, pilot screen, dse1pr::URA3 reporter, 5-FOA selection (AID 869);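 also: 0% = DMSO wells with no growth and 100% = 10 µM 1-NA-PP1 with full growth; RAM network block rescues cells from 5-FOA so hits raise OD615 growth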
Conditions: S. cerevisiae dse1pr::URA3 5-FOA growth, OD615, 2 d; at 10 µM; stronger effect = higher value; strain carries analog-sensitive mutant Cbk1 kinase

Structure (SMILES)	inhibition
COC(=O)c1ccc(Cl)c(NC(=O)NC2CCCCC2)c1	2.23%
COc1ccccc1OCC(=O)Nc1ccc(S(=O)(=O)NC(C)=O)cc1	0.645%
O=C(CSc1nc(-c2ccco2)cc(C(F)(F)F)n1)NC1CCCC1	0.995%
Cc1ccc(-n2c(C)cc(C(=O)OCC(=O)N(C)C3CCS(=O)(=O)C3)c2C)cc1 (stereo not given)	0.955%
CC1c2[nH]c3ccccc3c2CCN1S(C)(=O)=O (stereo not given)	0.31%
CCOC(=O)C1CCCN(C(=O)CN(c2ccc(OC)cc2)S(=O)(=O)c2c(C)noc2C)C1 (stereo not given)	1.58%
CC(C)NS(=O)(=O)c1ccc(CCC(=O)NCc2cccnc2)cc1	1.33%
O=S(=O)(NCCO)c1cccc2cccnc12	1.24%
O=c1[nH]c2ccc(Cl)cc2c(-c2ccccc2)c1N1CCOCC1	0.985%
CC1Cc2ccccc2N1C(=O)CSC1=NCCS1 (stereo not given)	2.67%
COc1cccc(-n2c(Cc3cc(=O)[nH]c(=O)[nH]3)nnc2SCC(=O)N2CCCCC2)c1	1.77%
Cc1csc2nc(CNS(=O)(=O)c3ccc(-c4ccccc4)cc3)cn12	0.94%
CC(=O)Nn1cc2c(=O)n(C)c(=O)n(C)c2c1	1.68%
O=C(CCc1nc2ccccc2[nH]1)N1CCc2ccccc2C1	0.94%
Cc1cc2cc(CCNC(=O)c3c(-c4ccccc4Cl)noc3C)c(=O)[nH]c2cc1C	1.85%
Cc1ccc2c(c1)c1c(n2CC(O)CN2C(=O)CNC2=O)C(=O)CCC1 (stereo not given)	1.74%
CCOC(=O)C1=C2N(C)c3ccccc3N2CCC1=O	1.9%
CN(CC(=O)N1CC=C(c2ccccc2)CC1)S(=O)(=O)c1ccc2c(c1)c(=O)n(C)c(=O)n2C	0.26%
CC1Cc2ccccc2N1C1=NS(=O)(=O)c2ccccc21 (stereo not given)	2.68%
CCOC(=O)N1CCC(NC(=O)c2csc3c2CCCC3)CC1	1.29%

Structure (SMILES)	inhibition
COC(=O)NCC(c1cccnc1)N1CCN(c2ccccc2F)CC1 (stereo not given)	1.66%
Cc1nc2ccccc2n1-c1ccccc1	0.185%
Cc1cc(-c2ccccc2)n2ncc(C#N)c2n1	1.17%
CSC1=NCCN1C(=O)COc1ccccc1	1.57%
COC(=O)c1ccccc1NC(=O)CSc1nccn1C	1.27%
N#Cc1nc(-c2ccccc2F)oc1NCc1ccccc1	1.98%
OC(C#CCN1CCCC1)c1ccccc1 (stereo not given)	0.7%
COC(=O)c1ccc(CSc2ncn[nH]2)o1	0.395%
COc1cc(/C=N/n2cnnc2)ccc1OC(=O)c1ccncc1	1.43%
Cc1cc(NC(=O)CSCCc2ccncc2)no1	0.675%
C=CCn1c(SCc2ccc(F)cc2)nc2c1c(=O)[nH]c(=O)n2C	0.25%
Cn1c(NC(=O)CC(C)(C)C)cc(=O)n(C)c1=O	3.15%
O=C(CSc1n[nH]c(-c2ccccc2)n1)c1ccccc1	1.01%
Cc1cc(C(=O)NCC2CCCO2)n(-c2ccccc2)n1 (stereo not given)	0.28%
COC(=O)CSc1nc2ccccc2nc1SCC(=O)OC	2.12%
COC(=O)C1=C(C)N(c2cc(Cl)cc(Cl)c2)C(=O)C1	0.14%
CC(=O)c1c(C)[nH]c(C(=O)Nc2cc(C)ccc2C)c1C	2.14%
COc1cc(CN2CCN(c3cccc(C)c3C)CC2)cc(Br)c1O	-0.235%
Cn1c(SCC(=O)Nc2ccccc2F)nnc1-c1cccnc1	1.01%
Cc1ccc(OCCn2c(C)c(/C=N/n3cnnc3)c3ccccc32)cc1	0.8%

Experiment: RAM signaling pathway blockade in yeast – S. cerevisiae, Pdr1DBD-CYC8 efflux-inhibited sensitized strain, primary screen (AID 1298;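 active = RAM network inhibition above 8.4% in each of two replicates, 3 SD over the compound average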;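 also: 0% = DMSO untreated cells without growth and 100% = 10 µM 1-NA-PP1 full growth; higher means more yeast growth rescued from 5-FOA killing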)
Conditions: S. cerevisiae cbk1-as DSE1-URA3 strain, 5-FOA growth OD615, 2 d; at 50 µM; stronger effect = higher value

Structure (SMILES)	RAM network inhibition
COC(=O)c1ccc(Cl)c(NC(=O)NC2CCCCC2)c1	6.1%
COc1ccccc1OCC(=O)Nc1ccc(S(=O)(=O)NC(C)=O)cc1	2.08%
O=C(CSc1nc(-c2ccco2)cc(C(F)(F)F)n1)NC1CCCC1	1%
Cc1ccc(-n2c(C)cc(C(=O)OCC(=O)N(C)C3CCS(=O)(=O)C3)c2C)cc1 (stereo not given)	8.11%
CC1c2[nH]c3ccccc3c2CCN1S(C)(=O)=O (stereo not given)	0.57%
CCOC(=O)C1CCCN(C(=O)CN(c2ccc(OC)cc2)S(=O)(=O)c2c(C)noc2C)C1 (stereo not given)	1.13%
CC(C)NS(=O)(=O)c1ccc(CCC(=O)NCc2cccnc2)cc1	1.08%
O=S(=O)(NCCO)c1cccc2cccnc12	-0.64%
O=c1[nH]c2ccc(Cl)cc2c(-c2ccccc2)c1N1CCOCC1	1.15%
CC1Cc2ccccc2N1C(=O)CSC1=NCCS1 (stereo not given)	6.64%
COc1cccc(-n2c(Cc3cc(=O)[nH]c(=O)[nH]3)nnc2SCC(=O)N2CCCCC2)c1	5.28%
Cc1csc2nc(CNS(=O)(=O)c3ccc(-c4ccccc4)cc3)cn12	4.87%
CC(=O)Nn1cc2c(=O)n(C)c(=O)n(C)c2c1	1.13%
O=C(CCc1nc2ccccc2[nH]1)N1CCc2ccccc2C1	1.76%
Cc1cc2cc(CCNC(=O)c3c(-c4ccccc4Cl)noc3C)c(=O)[nH]c2cc1C	3.43%
Cc1ccc2c(c1)c1c(n2CC(O)CN2C(=O)CNC2=O)C(=O)CCC1 (stereo not given)	3.57%
CCOC(=O)C1=C2N(C)c3ccccc3N2CCC1=O	-0.41%
CN(CC(=O)N1CC=C(c2ccccc2)CC1)S(=O)(=O)c1ccc2c(c1)c(=O)n(C)c(=O)n2C	5.04%
CC1Cc2ccccc2N1C1=NS(=O)(=O)c2ccccc21 (stereo not given)	7%
CCOC(=O)N1CCC(NC(=O)c2csc3c2CCCC3)CC1	3.9%

Structure (SMILES)	RAM network inhibition
COC(=O)NCC(c1cccnc1)N1CCN(c2ccccc2F)CC1 (stereo not given)	1.57%
Cc1nc2ccccc2n1-c1ccccc1	4.25%
Cc1cc(-c2ccccc2)n2ncc(C#N)c2n1	2.36%
CSC1=NCCN1C(=O)COc1ccccc1	2.21%
COC(=O)c1ccccc1NC(=O)CSc1nccn1C	2.31%
N#Cc1nc(-c2ccccc2F)oc1NCc1ccccc1	3.96%
OC(C#CCN1CCCC1)c1ccccc1 (stereo not given)	-0.43%
COC(=O)c1ccc(CSc2ncn[nH]2)o1	3.38%
COc1cc(/C=N/n2cnnc2)ccc1OC(=O)c1ccncc1	1.08%
Cc1cc(NC(=O)CSCCc2ccncc2)no1	1.27%
C=CCn1c(SCc2ccc(F)cc2)nc2c1c(=O)[nH]c(=O)n2C	2.71%
Cn1c(NC(=O)CC(C)(C)C)cc(=O)n(C)c1=O	-1.17%
O=C(CSc1n[nH]c(-c2ccccc2)n1)c1ccccc1	2.45%
Cc1cc(C(=O)NCC2CCCO2)n(-c2ccccc2)n1 (stereo not given)	2.07%
COC(=O)CSc1nc2ccccc2nc1SCC(=O)OC	7.83%
COC(=O)C1=C(C)N(c2cc(Cl)cc(Cl)c2)C(=O)C1	2.04%
CC(=O)c1c(C)[nH]c(C(=O)Nc2cc(C)ccc2C)c1C	1.74%
COc1cc(CN2CCN(c3cccc(C)c3C)CC2)cc(Br)c1O	1.51%
Cn1c(SCC(=O)Nc2ccccc2F)nnc1-c1cccnc1	-1.31%
Cc1ccc(OCCn2c(C)c(/C=N/n3cnnc3)c3ccccc32)cc1	1.89%
